“And” between values parts separate entries of the source, which are not always exact repeats. Equal entries are not always repeated. Hit rate of the full screen: of about 5,500 compounds, about 2,000 (36%) were called active. Another 18% or so got no clear call; they are omitted. Cut-off read from the data, not from the text of the source: active = normalized growth mostly below about 0.91 (no sharp cut-off); inconclusive = no clear call, values can overlap the other calls; inactive = mostly above about 0.92. The list shows a part of the results.
Experiment: chemical genetic growth profiling, strain panel (AID 1159580);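 note: tested at 20 µM; growth read once vehicle control cultures reached saturation at 30 °C; 1 = growth at the plate median or of vehicle wells; lower values mean less growth of the strain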
Conditions: S. cerevisiae deletion strains, growth OD

Measured: normalized growth

CC1(C)S[C@@H]2[C@H](NC(=O)Cc3ccccc3)C(=O)N2[C@H]1C(=O)O
inactive: locus YAL021C, strain ccr4, hits give low values 1.03 | locus YAL026C, strain drs2, hits give low values 1.04 | locus YAL030W, strain snc1, hits give low values 1.03 | locus YBL061C, strain skt5, hits give low values 1.04 | locus YBR009C, strain hhf1, hits give low values 1.03 | locus YBR021W, strain FUR4, hits give low values 1.01 | locus YBR023C, strain chs3, hits give low values 1.04 | locus YBR171W, strain sec66, hits give low values 1.04 | locus YBR229C, strain ROT2, hits give low values 1 | locus YBR231C, strain swc5, hits give low values 1.02 | locus YBR279W, strain paf1, hits give low values 1.02 | locus YCL011C, strain gbp2, hits give low values 1.04 | locus YCL016C, strain dcc1, hits give low values 1.03 | locus YCL029C, strain bik1, hits give low values 1.02 | locus YCL061C, strain MRC1, hits give low values 1.02 | locus YCL069W, strain vba3, hits give low values 1.04 | locus YCR088W, strain abp1, hits give low values 1.03 | locus YDL005C, strain med2, hits give low values 1.02 | locus YDL035C, strain GPR1, hits give low values 1.01 | locus YDL040C, strain nat1, hits give low values 1.03 | locus YDL074C, strain BRE1, hits give low values 1.01 | locus YDL101C, strain DUN1, hits give low values 1.01 | locus YDL134C, strain PPH21, hits give low values 1 | locus YDL185W, strain tfp1, hits give low values 1 | locus YDL192W, strain arf1, hits give low values 1.02 | locus YDR001C, strain nth1, hits give low values 1.01 | locus YDR069C, strain doa4, hits give low values 1 | locus YDR101C, strain arx1, hits give low values 1.02 | locus YDR137W, strain rgp1, hits give low values 1.03 | locus YDR150W, strain NUM1, hits give low values 1 | locus YDR159W, strain sac3, hits give low values 1.02 | locus YDR162C, strain NBP2, hits give low values 1.01 | locus YDR195W, strain ref2 1.01 | locus YDR297W, strain sur2, hits give low values 1.01 | locus YDR318W, strain mcm21, hits give low values 1.02 | locus YDR334W, strain swr1, hits give low values 1.04 | locus YDR335W, strain msn5, hits give low values 1.03 | locus YDR388W, hits give low values 1.02 | locus YDR392W, strain spt3, hits give low values 0.994 | locus YDR502C, strain sam2, hits give low values 1.02 | locus YEL003W, strain gim4, hits give low values 1.03 | locus YEL037C, strain rad23, hits give low values 1.03 | locus YEL061C, strain CIN8 (second series), hits give low values 1.02 | locus YEL061C, strain CIN8, hits give low values 1 | locus YER015W, strain faa2, hits give low values 1.03 | locus YER016W, strain bim1, hits give low values 1.02 | locus YER110C, hits give low values 1.03 | locus YER111C, strain swi4, hits give low values 1.01 | locus YER155C, strain BEM2 (second series), hits give low values 1.03 | locus YER155C, strain BEM2, hits give low values 0.999 | locus YER167W, strain BCK2, hits give low values 1 | locus YFR010W, strain ubp6, hits give low values 1.03 | locus YGL078C, strain dbp3, hits give low values 1.01 | locus YGL086W, strain mad1, hits give low values 1.01 | locus YGL167C, strain pmr1, hits give low values 1.04 | locus YGL173C, strain kem1, hits give low values 1.05 | locus YGL227W, strain vid30, hits give low values 1.05 | locus YGL240W, strain doc1, hits give low values 0.993 | locus YGL248W, strain PDE1, hits give low values 1.01 | locus YGL253W, strain hxk2, hits give low values 1.04 | locus YGR078C, strain PAC10, hits give low values 1.01 | locus YGR135W, strain pre9, hits give low values 1.02 | locus YGR252W, strain gcn5, hits give low values 0.994 | locus YHR013C, strain ard1, hits give low values 1.03 | locus YHR027C, strain rpn1, hits give low values 1.01 | locus YHR030C, strain SLT2, hits give low values 1.01 and 0.977 | locus YHR079C, strain IRE1 (second series), hits give low values 1.03 | locus YHR079C, strain IRE1, hits give low values 0.981 | locus YHR094C, strain hxt1, hits give low values 1.02 | locus YHR129C, strain ARP1, hits give low values 0.999 | locus YHR142W, strain chs7, hits give low values 1.06 | locus YHR200W, strain rpn10, hits give low values 1.02 | locus YIL066C, strain RNR3, hits give low values 1 | locus YIL073C, strain SPO22, hits give low values 1.05 | locus YIL125W, strain kgd1, hits give low values 1.01 | locus YIR030C, strain dcg1, hits give low values 1.02 | locus YJL092W, strain hpr5, hits give low values 1.03 | locus YJL095W, strain BCK1 (second series), hits give low values 1.02 | locus YJL095W, strain BCK1, hits give low values 1 and 0.971 | locus YJL115W, strain asf1, hits give low values 1.03 | locus YJL129C, strain trk1, hits give low values 1.05 | locus YJL134W, strain LCB3, hits give low values 1.01 | locus YJL154C, strain vps35, hits give low values 1.03 | locus YJL164C, strain tpk1, hits give low values 1.04 | locus YJL166W, strain qcr8, hits give low values 1.01 | locus YJL168C, strain set2, hits give low values 1.02 | locus YJL187C, strain SWE1 (second series), hits give low values 1 | locus YJR043C, strain POL32, hits give low values 1

— PubChem BioAssay AID1159580 (chemical genetic matrix, 2015)
